SMARCA2 activ = increases SMARCA2 function in MMTV reporter cells. MG213 cells, MMTV-luciferase reporter, dexamethasone, overnight. activation, % at 9.1 µM. 370,000 tested, 1% active. AID 652017; in the data active means activation above about 7.8%;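 further: 0% = vehicle wells and 100% = reference activator wells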
DAX1 inh-1 = inhibitors of DAX1 repression of SF-1 activated StAR promoter; HEK293T StAR-luciferase reporter, SF-1/DAX-1 repression relief; inhibition, % at 6.8 µM; 370,000 tested, 1.1% active;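 active means inhibition above the mean over all tested compounds plus 3 SD, cut at about 3.6% in these data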;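 further: 0% = DAX-1 cells with DMSO and 100% = cells lacking DAX-1 with DMSO; higher inhibition means more luminescence from relief of DAX-1 repression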
hcDAF12 agonist = activates DAF-12 receptor from parasite H. contortus | 370,000 tested, 1.4% active | HEK293 hcDAF-12 lit1-tk-luc reporter, luminescence; 0% DMSO, 100% Δ7-dafachronic acid | activation, % at 6.8 µM;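 active means activation above the mean of all tested compounds plus 3 SD, cut at about 5.5% in these data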;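 further: 100% = response to 3 µM Δ7-dafachronic acid high control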
ssDAF-12 act = activates DAF-12 receptor from parasite S. stercoralis | HEK293 ssDAF-12/GRIP1 lit1-tk-luc reporter, luminescence; % of 3 µM dafachronic acid response | activation, % at 6.8 µM | 370,000 tested, 1% active | AID 652126;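 active means activation above the mean over all tested compounds plus 3 SD, cut at about 0.9% in these data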;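 further: 0% = DMSO-only wells and 100% = 3 µM delta7-dafachronic acid wells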
DAX1 inh-2 = NR0B1 (DAX1) inhibition; P51843; HEK293 Gal4-DAX1 luciferase reporter, luminescence; inhibition, % at 6.75 µM; 340,000 tested, 0.99% active; AID 504766;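 active means inhibition above the mean over all tested compounds plus 3 SD, cut at about 4.2% in these data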;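 further: 0% = DAX1-transfected cells with DMSO and 100% = empty-vector control cells with DMSO; inhibition shows as a rise in luminescence from relieved DAX1 repression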
Target sequence (P51843 207-470 limits assumed): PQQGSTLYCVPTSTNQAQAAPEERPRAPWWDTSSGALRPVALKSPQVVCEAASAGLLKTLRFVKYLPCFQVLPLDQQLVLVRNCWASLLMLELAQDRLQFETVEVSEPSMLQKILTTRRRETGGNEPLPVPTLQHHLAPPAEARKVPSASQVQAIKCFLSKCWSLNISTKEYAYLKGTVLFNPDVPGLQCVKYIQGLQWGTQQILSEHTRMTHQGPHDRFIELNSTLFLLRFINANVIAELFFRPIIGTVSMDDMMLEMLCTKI
hgDAF-12 ag = activates the H. glycines DAF-12 receptor ligand-binding domain; 370,000 tested, 1.8% active; HEK293 GAL4-hgDAF12 UAS-luciferase reporter, agonist luminescence; normalized to butyrate control; activation, % at 6.8 µM; AID 687014;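 active means activation above a cutoff set at the mean of all screened compounds plus 3 SD, cut at about 10% in these data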;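 further: 0% = DMSO wells and 100% = sodium butyrate wells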
* = called active by the depositor; · = not tested or not shown. A selection: hits, their analogues and other compounds. The true share with any hit is near 4.8%.

SMILES	SMARCA2 activ	DAX1 inh-1	hcDAF12 agonist	ssDAF-12 act	DAX1 inh-2	hgDAF-12 ag
COCCCN1C(=O)[C@H](CC(=O)N2CCCCC2)[C@]2(C(=O)OC)CCCCC=C12	2	0	4	0	·	1
S=C(Nc1ccc(-c2nc3ccccc3[nH]2)cc1)Nc1cccnc1	-1	2	2	0	1	11*
Fc1ccc(CSc2nnc3ccccn23)c(Cl)c1	4	4.2*	4	-1	0	4
COC(=O)[C@]12C[C@H](CC(=O)NCc3ccc(C)o3)C(=O)N(CCC3=CCCCC3)C1=C[C@H](C(C)C)O[C@@H]2C1CC1	-4	0	-1	2.1*	·	-1
CSc1nc2ccc(S(=O)(=O)N3CCCCC3)cc2s1	1	1	0	-1	0	1
Fc1cccc(Cc2c(-c3cccc(Br)c3)nc3ccc(Cl)cn23)c1	3	2	1	0	·	5
Cc1ccnc(NC(=O)c2cccs2)c1	4	1	2	0	1	8
O=C(N[C@H](C(=O)N1CCC[C@H]1C(=O)NCCc1ccccc1Cl)c1ccccc1)C1CCCC1	-3	-1	-2	-1	·	2
CCOC(=O)c1sc(=NC(=O)/C=C/c2ccccc2)n(C)c1C	1	0	0	-1	0	3
CCOC(=O)C1=CCN(S(=O)(=O)c2ccc(F)cc2)C1c1ccc(F)cc1 (stereo unspecified)	-2	0	-2	-1	·	-2
COc1ccc(NC(=O)CCCC(=O)c2ccccc2)cc1OC	-3	0	-1	-1	-1	-1
COc1ccc(N2C(=O)S[C@@H]3CS(=O)(=O)C[C@@H]32)cc1	-4	0	-2	-1	0	-3
CN1CCCCC(NC(=O)C2CCCCC2)C1=O (stereo unspecified)	6	1	0	-1	·	0
COc1cccc(C(=O)Nc2ccc(-c3nnc(-c4ccco4)o3)cc2)c1	2	-2	-3	-2	-3	-3
Cc1nc(-c2ccncc2)nc(NCCNc2ccc(C(F)(F)F)cn2)c1Cl	-5	0	-1	0	9.1*	0
Cc1ccc(-n2c(SCn3nnc4ccccc4c3=O)nnc2-c2cccnc2)c(C)c1	-1	0	0	-2	-1	1
Cn1c(C(=O)NCCc2c[nH]c3ccccc23)cc2sccc21	0	2	5.9*	2.5*	0	12*
CC(C)COc1ccc(-c2nnc(-c3ccco3)o2)cc1	4	3.7*	4	1	0	10
Cc1ccc(NC(=S)Nc2ccc(-c3nnc4n3CCCCC4)cc2)cc1C	-4	0	-1	-2	·	-3
O=C(/C=C/c1nc2ccccc2s1)N1CCCCCC1	6	3	2	-1	0	11*
O=C(N/N=C/c1ccc(OC2CSC2)cc1)c1ccccc1	6	4.2*	2	0	2	5
Cc1c(C(=O)Nc2ccccc2N2CCN(C)CC2)oc2ccc(F)cc12	1	-2	2	1.0*	-1	3
Cc1onc(-c2ccc(Cl)cc2)c1-c1ccn(S(=O)(=O)c2cccc(Cl)c2)n1	-6	-2	0	-2	·	3
CCNC(=O)C1=C(O)c2sccc2N(C)S1(=O)=O	1	1	-1	-1	0	0
Cc1ccc(C(=O)C2CC2)c(C)c1	-2	-1	1	3.1*	-1	1
SMILES	SMARCA2 activ	DAX1 inh-1	hcDAF12 agonist	ssDAF-12 act	DAX1 inh-2	hgDAF-12 ag
C=CCOc1ccc(/C=C(\C#N)C(=O)Nc2ccccn2)cc1OC	3	0	-1	-1	4.7*	-1
COc1ccc(C(=O)NNC(=O)CSc2nc(C(C)C)nc3ccccc23)cc1	-1	0	-2	-1	1	-2
NS(=O)(=O)c1cccc(NC(=O)c2cc3ccccc3o2)c1	5	3	-1	-1	1	5
CC(=O)c1cnc2cc(-c3ccccc3)nn2c1C	2	2	1	0	1	5
C[C@H]1COc2cc(N3CCSCC3)ccc2S(=O)(=O)N1C	-2	2	-1	-1	·	-1
COc1ccc(OC)c(S(=O)(=O)N2CCC(C(=O)N3CCN(C4CCCCC4)CC3)CC2)c1	3	4.2*	0	-1	·	-1
CCCC(=O)OC[C@H]1CN([C@H](C)c2ccccc2)S(=O)(=O)c2c(F)cccc2O1	0	1	-1	0	·	-1
N#C/C(Cn1c[n+](NC(=O)Nc2ccccc2)cn1)=N/O	-2	0	-1	-1	4.7*	3
CN(C)S(=O)(=O)c1ccc(NC(=O)c2ccccn2)cc1	4	3	2	0	2	13*
COc1ccc(Cc2nnc(SCC(=O)c3ccc(OC)cc3)o2)cc1	-4	-1	-3	-1	-1	-1
N#Cc1cc2c(nc1SCC(=O)Nc1nccs1)CCCCC2	2	7.7*	11*	1.0*	2	21*
Fc1ccc(-c2nc3c4ccccc4ccn3c2Cc2ccsc2)cc1	-1	0	4	1.1*	·	8
CCc1ccc(C(=O)CSc2nc3ccccc3c(=O)[nH]2)cc1	2	0	1	-1	-3	5
CCN(CC(=O)Nc1c(F)cccc1F)C(=O)c1cc(C)nc2ccccc12	1	-1	2	1.0*	1	0
CCOc1ccc(/C=N/n2c(-c3n[nH]c4c3CCC4)n[nH]c2=S)cc1	-5	-1	-2	-1	·	7
COc1ccc(/C=N/NC(=O)CCNc2n[nH]c(=O)[nH]c2=O)c(OC)c1	0	0	-2	-1	0	1
Cc1ccc(Cl)cc1N1CCN(C(=O)c2cc3c(=O)n(C)c4ccccc4c3n2C)CC1	0	0	-2	-1	-1	-1
CC(C)c1ccc(NC(=S)N2CCCC2)cc1	4	3.9*	5	0	2	6
CCn1cc(Br)c(C(=O)Nc2ccc(F)c(Cl)c2)n1	-2	0	3	1.7*	2	10
COc1ccccc1C(=O)Nc1nnc(-c2ccc3c(c2)CCCC3)o1	-1	-1	-2	0	0	4
Cc1cc(C)cc(NC(=O)[C@H](Cc2c[nH]c3ccccc23)NC(=O)[C@@H]2Cc3ccccc3CN2)c1	-1	-1	6.2*	-1	-1	-2

Bioassay records: PubChem BioAssay, The Scripps Research Institute Molecular Screening Center
